From the supplement of paper PMC12350171 come the findings set out here.

Structures are written as SMILES. Where a name gives a salt, the structure may show the parent alone.

In this experiment the test system is Haemophilus parainfluenzae. The experiment can be described thus: growth AUC normalised to DMSO control (fraction of control); higher = less growth inhibition, active = hit call of the paper. The note with it: 20 µM. In outline: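 Pathogens passaged twice anaerobically were inoculated at a starting OD578 of 0.01 into pre-reduced mGAM plates with drug at 20 μM and 1% DMSO, sealed with breathable membranes. Haemophilus parainfluenzae medium was supplemented with hemin and NAD. OD578 was read hourly for 24 h, with three biological replicates. Growth-curve AUC was computed by the trapezoidal rule up to the exponential-to-stationary transition and normalised to DMSO controls on the same plate.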
As to `CC(=O)OCC(CCn1cnc2cnc(N)nc21)COC(C)=O` [Famciclovir], the “growth AUC normalised to DMSO control” value is 1.02 (inactive).
On to `Cc1nnc(SCC2=C(C(=O)O)N3C(=O)[C@@H](NC(=O)Cn4cnnn4)[C@H]3SC2)s1` [Cefazolin sodium salt], for which the “growth AUC normalised to DMSO control” value was 0.0609 (active).
Consider `CCCCOc1ccc(OCCCN2CCOCC2)cc1` [Pramoxine hydrochloride], for which the “growth AUC normalised to DMSO control” value is 0.936 (inactive).
For the compound `CC(C(O)c1ccc(O)cc1)N1CCC(Cc2ccccc2)CC1` (stereo not drawn) [Ifenprodil tartrate], the “growth AUC normalised to DMSO control” value is 1.01 (inactive).
The value for `CN(C)CCOC(c1ccc(Cl)cc1)c1ccccn1` (stereo not drawn) [Carbinoxamine maleate salt] was 1.08 (inactive).
Under `CC(C(=O)O)c1cccc(Oc2ccccc2)c1` (stereo not drawn) [Fenoprofen calcium salt dihydrate] stands 0.945 (inactive); under `Cc1ccc(S(=O)(=O)NC(=O)NN2CC3CCCC3C2)cc1` (stereo not drawn) [Gliclazide], 0.996 (inactive); under `COc1cc(Cc2cnc(N)nc2N)cc(OC)c1OC` [Trimethoprim], 0.0255 (active).
Under `CC(C)NCC(O)c1cc(O)cc(O)c1` (stereo not drawn) [Metaproterenol sulfate] stands 0.99 (inactive).
Regarding `Nc1nnc(-c2cccc(Cl)c2Cl)c(N)n1` [Lamotrigine], the “growth AUC normalised to DMSO control” value was 1.01 (inactive).
The value for `CCCNC(=O)NS(=O)(=O)c1ccc(Cl)cc1` [Chlorpropamide] was 0.995 (inactive); that for `CCN(CC)CCNC(=O)c1cc(Br)c(N)cc1OC` [Bromopride] was 1.03 (inactive).
The value for `CC(C(=O)O)c1ccc(-c2ccccc2)c(F)c1` (stereo not drawn) [Flurbiprofen] was 0.943 (inactive).
